Test results as given in the OligoGym collection.

target: WDFY1; experiment: pooled miR-30 sensor sort-seq; sequence = guide strand; settings: shRNA
Also: reference of the scale not given here.

Row | Sequence | sensor-assay potency score (higher = more potent)
1 | TTGATCGCCTCCTTAAACCTTT | -0.0804
2 | TAACAAGAATCACAAACCCGGA | -0.759
3 | TATAAAACAAATTTAGTCCTTT | 0.214
4 | TTCTCTGCTAACATCCATGTTC | -0.775
5 | TTGAGGGTTGTGATGACTGAAC | -1.35
6 | TCTTTCACTACACATTAGCTGT | -0.731
7 | TTGACCACTGTCTCTTTTCAGC | -0.843
8 | TTTCTTCTCTTCCTCATCCTGG | -0.185
9 | TTCATCTTTGATGGAGTCGTAA | -0.712
10 | TTCCACACTGCAATTCCGCCGT | -0.441
11 | TTTCACTACACATTAGCTGTTC | 0.757
12 | TAACTTGAGCGCTTGCTGCTGC | 0.171

target: WDR33; experiment: as above; settings: shRNA

Row | Sequence | sensor-assay potency score (higher = more potent)
13 | TAGATTATATCGATCTCGCATT | -0.783
14 | TTGTAGTCTATGGTTTTTCGGT | -0.753
15 | TTCAATTTTAAGTTGCTCCAGA | 0.632
16 | TTTACTTCCTGAAACAACTAAC | -1.04
